The campaign covered roughly 5,500 compounds. About 2,000 (36%) were called active. Not shown: some 18% with an inconclusive outcome. No stated cut-off is given here; in the data, active means normalized growth mostly below about 0.91 (no sharp cut-off); inconclusive means no clear call, values can overlap the other calls; inactive means mostly above about 0.92. Some of the results follow.
Experiment: chemical genetic growth profiling, strain panel (AID 1159580);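 further: tested at 20 µM; growth read once vehicle control cultures reached saturation at 30 °C; 1 = growth at the plate median or of vehicle wells; lower values mean less growth of the strain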
Settings: growth OD
[1] = S. cerevisiae deletion strains, locus YCL061C, strain MRC1, active compounds read low
[2] = S. cerevisiae deletion strains, locus YHR030C, strain SLT2, active compounds read low

Measured: normalized growth

Cc1onc(NC(=O)NC(=O)c2c(F)cccc2Cl)c1Br
inactive: S. cerevisiae deletion strains, locus YAL013W, strain DEP1, active compounds read low 1 | S. cerevisiae deletion strains, locus YBR229C, strain ROT2, active compounds read low 0.996 | [1] 1.03 | S. cerevisiae deletion strains, locus YDL101C, strain DUN1, active compounds read low 1.04 | S. cerevisiae deletion strains, locus YDR150W, strain NUM1, active compounds read low 1.01 | S. cerevisiae deletion strains, locus YEL061C, strain CIN8, active compounds read low 0.973 | S. cerevisiae deletion strains, locus YGR078C, strain PAC10, active compounds read low 1.01 | [2] 0.96 | S. cerevisiae deletion strains, locus YHR087W, strain rtc3, active compounds read low 0.971 | S. cerevisiae deletion strains, locus YJR043C, strain POL32, active compounds read low 1.01 | S. cerevisiae deletion strains, locus YJR075W, strain HOC1, active compounds read low 1.01 | S. cerevisiae deletion strains, locus YLR039C, strain RIC1, active compounds read low 1 | S. cerevisiae deletion strains, locus YLR058C, strain SHM2 (second series), active compounds read low 1 | S. cerevisiae deletion strains, locus YLR085C, strain ARP6, active compounds read low 0.986 | S. cerevisiae deletion strains, locus YLR262C, strain YPT6, active compounds read low 0.988 | S. cerevisiae deletion strains, locus YML094W, strain GIM5, active compounds read low 0.973 | S. cerevisiae deletion strains, locus YMR219W, strain ESC1, active compounds read low 0.998 | S. cerevisiae deletion strains, locus YMR263W, strain SAP30, active compounds read low 1.01 | S. cerevisiae deletion strains, locus YNL153C, strain GIM3, active compounds read low 1.02 | S. cerevisiae deletion strains, locus YNL298W, strain CLA4 (second series), active compounds read low 1.01 | S. cerevisiae deletion strains, locus YNL322C, strain KRE1, active compounds read low 1 | S. cerevisiae deletion strains, locus YNR030W, strain Alg12, active compounds read low 0.981 | S. cerevisiae deletion strains, locus YOL006C, strain TOP1, active compounds read low 1 | S. cerevisiae deletion strains, locus YPL055C, strain LGE1, active compounds read low 0.964 | S. cerevisiae deletion strains, locus YPL241C, strain CIN2, active compounds read low 1 | S. cerevisiae deletion strains, locus YPR135W, strain CTF4, active compounds read low 0.977 | S. cerevisiae strains, strain wild type, active compounds read low 1

O=C(NC(=O)c1c(F)cccc1F)Nc1ccc(Cl)cc1
inactive: S. cerevisiae deletion strains, locus YAL021C, strain ccr4, active compounds read low 1.03 | S. cerevisiae deletion strains, locus YAL026C, strain drs2, active compounds read low 1.01 | S. cerevisiae deletion strains, locus YAL030W, strain snc1, active compounds read low 1.02 | S. cerevisiae deletion strains, locus YBL061C, strain skt5, active compounds read low 1.01 | S. cerevisiae deletion strains, locus YBR009C, strain hhf1, active compounds read low 1.02 | S. cerevisiae deletion strains, locus YBR023C, strain chs3, active compounds read low 1.02 | S. cerevisiae deletion strains, locus YBR171W, strain sec66, active compounds read low 1.03 | S. cerevisiae deletion strains, locus YBR231C, strain swc5, active compounds read low 1.04 | S. cerevisiae deletion strains, locus YBR279W, strain paf1, active compounds read low 1.01 | S. cerevisiae deletion strains, locus YCL011C, strain gbp2, active compounds read low 1 | S. cerevisiae deletion strains, locus YCL016C, strain dcc1, active compounds read low 1.02 | [1] 1.01 | S. cerevisiae deletion strains, locus YCL069W, strain vba3, active compounds read low 0.996 | S. cerevisiae deletion strains, locus YCR088W, strain abp1, active compounds read low 1 | S. cerevisiae deletion strains, locus YDL005C, strain med2, active compounds read low 1.05 | S. cerevisiae deletion strains, locus YDL040C, strain nat1, active compounds read low 1.03 | S. cerevisiae deletion strains, locus YDR001C, strain nth1, active compounds read low 1.02 | S. cerevisiae deletion strains, locus YDR069C, strain doa4, active compounds read low 1.03 | S. cerevisiae deletion strains, locus YDR137W, strain rgp1, active compounds read low 1.01 | S. cerevisiae deletion strains, locus YDR159W, strain sac3, active compounds read low 1.04 | S. cerevisiae deletion strains, locus YDR195W, strain ref2 1.11 | S. cerevisiae deletion strains, locus YDR297W, strain sur2, active compounds read low 1.03 | S. cerevisiae deletion strains, locus YDR334W, strain swr1, active compounds read low 1.01 | S. cerevisiae deletion strains, locus YDR335W, strain msn5, active compounds read low 1.03 | S. cerevisiae deletion strains, locus YDR392W, strain spt3, active compounds read low 0.955 | S. cerevisiae deletion strains, locus YEL003W, strain gim4, active compounds read low 1.03 | S. cerevisiae deletion strains, locus YEL037C, strain rad23, active compounds read low 1.01 | S. cerevisiae deletion strains, locus YEL061C, strain CIN8 (second series), active compounds read low 1.01 | S. cerevisiae deletion strains, locus YER015W, strain faa2, active compounds read low 1.02 | S. cerevisiae deletion strains, locus YER016W, strain bim1, active compounds read low 1.03 | S. cerevisiae deletion strains, locus YER111C, strain swi4, active compounds read low 1.01 | S. cerevisiae deletion strains, locus YER155C, strain BEM2 (second series), active compounds read low 1.02 | S. cerevisiae deletion strains, locus YFR010W, strain ubp6, active compounds read low 1.01 | S. cerevisiae deletion strains, locus YGL167C, strain pmr1, active compounds read low 1.02 | S. cerevisiae deletion strains, locus YGL173C, strain kem1, active compounds read low 1.01 | S. cerevisiae deletion strains, locus YGL227W, strain vid30, active compounds read low 1.03 | S. cerevisiae deletion strains, locus YGL240W, strain doc1, active compounds read low 1.02 | S. cerevisiae deletion strains, locus YGL253W, strain hxk2, active compounds read low 1.01 | S. cerevisiae deletion strains, locus YHR013C, strain ard1, active compounds read low 1.03 | S. cerevisiae deletion strains, locus YHR027C, strain rpn1, active compounds read low 1.02 | [2] 1.06 | S. cerevisiae deletion strains, locus YHR079C, strain IRE1, active compounds read low 1.04 | S. cerevisiae deletion strains, locus YHR142W, strain chs7, active compounds read low 1.01 | S. cerevisiae deletion strains, locus YJL092W, strain hpr5, active compounds read low 1.02 | S. cerevisiae deletion strains, locus YJL095W, strain BCK1 (second series), active compounds read low 1.01 | S. cerevisiae deletion strains, locus YJL095W, strain BCK1, active compounds read low 1.03 | S. cerevisiae deletion strains, locus YJL115W, strain asf1, active compounds read low 1.04 | S. cerevisiae deletion strains, locus YJL129C, strain trk1, active compounds read low 1.02 | S. cerevisiae deletion strains, locus YJL154C, strain vps35, active compounds read low 1.01 | S. cerevisiae deletion strains, locus YJL164C, strain tpk1, active compounds read low 1 | S. cerevisiae deletion strains, locus YJL166W, strain qcr8, active compounds read low 1.02 | S. cerevisiae deletion strains, locus YJL187C, strain SWE1, active compounds read low 1.03 | S. cerevisiae deletion strains, locus YJR066W, strain TOR1, active compounds read low 0.956 | S. cerevisiae deletion strains, locus YKL160W, strain elf1, active compounds read low 1 | S. cerevisiae deletion strains, locus YKR026C, strain gcn3, active compounds read low 1.01 | S. cerevisiae deletion strains, locus YKR091W, strain srl3, active compounds read low 1.01 | S. cerevisiae deletion strains, locus YLL001W, strain dnm1, active compounds read low 0.996 | S. cerevisiae deletion strains, locus YLL026W, active compounds read low 1.02 | S. cerevisiae deletion strains, locus YLL041C, strain sdh2, active compounds read low 1.01 | S. cerevisiae deletion strains, locus YLR027C, strain aat2, active compounds read low 1.02 | S. cerevisiae deletion strains, locus YLR113W, strain HOG1, active compounds read low 1.04 | S. cerevisiae deletion strains, locus YLR221C, strain rsa3, active compounds read low 0.994 | S. cerevisiae deletion strains, locus YLR258W, strain gsy2, active compounds read low 1.02 | S. cerevisiae deletion strains, locus YLR262C, strain YPT6 (second series), active compounds read low 0.974 | S. cerevisiae deletion strains, locus YLR320W, strain mms22, active compounds read low 0.988 | S. cerevisiae deletion strains, locus YLR342W, strain FKS1, active compounds read low 1.02 | S. cerevisiae deletion strains, locus YLR357W, strain rsc2, active compounds read low 1.06 | S. cerevisiae deletion strains, locus YLR370C, strain arc18, active compounds read low 1.02 | S. cerevisiae deletion strains, locus YLR384C, strain iki3, active compounds read low 1.03 | S. cerevisiae deletion strains, locus YML120C, strain ndi1, active compounds read low 1 | S. cerevisiae deletion strains, locus YMR058W, strain fet3, active compounds read low 1.02 | S. cerevisiae deletion strains, locus YMR125W, strain sto1, active compounds read low 1.01 | S. cerevisiae deletion strains, locus YMR129W, active compounds read low 1.02 | S. cerevisiae deletion strains, locus YMR205C, strain PFK2, active compounds read low 1.04 | S. cerevisiae deletion strains, locus YMR231W, strain pep5, active compounds read low 1.03 | S. cerevisiae deletion strains, locus YNL071W, strain lat1, active compounds read low 1 | S. cerevisiae deletion strains, locus YNL183C, strain NPR1, active compounds read low 0.954 | S. cerevisiae deletion strains, locus YNL209W, strain ssb2, active compounds read low 1.02 | S. cerevisiae deletion strains, locus YNL248C, strain rpa49, active compounds read low 1 | S. cerevisiae deletion strains, locus YNL322C, strain KRE1 (second series), active compounds read low 1.02 | S. cerevisiae deletion strains, locus YNR049C, strain mso1, active compounds read low 1.02 | S. cerevisiae deletion strains, locus YOR001W, strain rrp6, active compounds read low 1.01 | S. cerevisiae deletion strains, locus YOR070C, strain gyp1, active compounds read low 1.02 | S. cerevisiae deletion strains, locus YOR080W, strain dia2, active compounds read low 1.03 | S. cerevisiae deletion strains, locus YOR083W, strain WHI5, active compounds read low 0.968 | S. cerevisiae deletion strains, locus YOR106W, strain vam3, active compounds read low 1.01 | S. cerevisiae deletion strains, locus YOR231W, strain MKK1, active compounds read low 1.03 | S. cerevisiae deletion strains, locus YOR265W, strain rbl2, active compounds read low 1.02 | S. cerevisiae deletion strains, locus YOR270C, strain vph1, active compounds read low 0.932 | S. cerevisiae deletion strains, locus YOR290C, strain snf2, active compounds read low 1.01 | S. cerevisiae deletion strains, locus YPL051W, strain arl3, active compounds read low 1.01 | S. cerevisiae deletion strains, locus YPL078C, strain atp4, active compounds read low 1 | S. cerevisiae deletion strains, locus YPL106C, strain sse1, active compounds read low 1.02 | S. cerevisiae deletion strains, locus YPL240C, strain hsp82, active compounds read low 1.04 | S. cerevisiae deletion strains, locus YPL256C, strain CLN2, active compounds read low 1.12

Reference: PubChem BioAssay AID1159580 (chemical genetic matrix, 2015)
